This is a sample that favours compounds with a hit; in the whole collection about 4.7% have one here.
DRD3 antagonist: D3 dopamine receptor (human) antagonism | D3R cells, DiscoveRx beta-arrestin luminescence, antagonist mode; hits give low values | max response, negative = inhibition, % | hit rate 2.5% among 360,000; in the data active = max response below about -50%; inconclusive = no clear call, values can overlap the other calls; note: % is set by controls: 0 for no effect and ±100 for the full control effect
Target sequence (P35462 whole entry, looked up): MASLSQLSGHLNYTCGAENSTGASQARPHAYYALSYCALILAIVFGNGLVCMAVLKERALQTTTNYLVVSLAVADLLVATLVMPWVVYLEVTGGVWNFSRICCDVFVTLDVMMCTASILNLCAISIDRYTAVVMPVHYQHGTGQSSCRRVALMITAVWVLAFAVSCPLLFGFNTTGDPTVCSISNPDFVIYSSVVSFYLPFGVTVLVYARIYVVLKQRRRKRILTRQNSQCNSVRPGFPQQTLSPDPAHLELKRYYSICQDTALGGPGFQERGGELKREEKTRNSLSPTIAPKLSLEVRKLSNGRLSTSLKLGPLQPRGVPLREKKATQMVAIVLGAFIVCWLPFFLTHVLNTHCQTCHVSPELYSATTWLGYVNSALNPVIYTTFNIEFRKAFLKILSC
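Cells expressing the human receptor were seeded at 1500 cells/well, incubated overnight at 37 degrees C in 5% CO2, then exposed to library compounds with dopamine controls for 90 minutes at 37 degrees C before luminescent detection.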
DRD3 agonist: activates the human D3 dopamine receptor; P35462; D3R DiscoveRx beta-arrestin cells, luminescence, 90 min; max activation, %; hit rate 0.58% among 410,000; in the data active = max activation above about 30%; note: 0% is about no effect
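Agonist mode: compounds and dopamine controls were applied to plated cells for 90 min at 37 degrees C after an overnight attachment at 1500 cells/well. Luminescent read-out followed 30 - 60 minutes at room temperature with DiscoveRx detection reagent.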
HepG2 tox: kills HepG2 cells in TGF-b inhibitor counter-screen | HepG2 CAGA-GFP viability, ATP luminescence, 18 h | Potency, µM (doses to about 46.1 µM), without a hit: top-dose activity change, negative = cytotoxicity, actives largely listed as cytotoxic | hit rate 0.76% among 410,000 | AID 588856; note: potency is the fitted concentration of half-maximal effect
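HepG2 CAGA-GFP cells (1000/well, DMEM with 1% FBS) received compound, then TGF-beta at 500 pg/mL final, and were incubated 18 hours at 37 degrees C. Viability was read by CellTiter-Glo luminescence. Media-only wells were set as complete cell-killing and DMSO as no toxicity.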
TGFb SMAD3 inh: blocks TGF-b signaling | HepG2 CAGA-GFP TGF-b/SMAD3 reporter, GFP fluorescence, 18 h; TGF-beta stimulated, 500 pg/mL final | Potency, µM (top dose mostly 46.1 µM), without a hit: at the top dose activity, negative = inhibition, usual class: inhibitors | hit rate 1.2% among 410,000 | AID 588855; note: potency is the fitted concentration of half-maximal effect; % is set by controls: 0 for no effect and ±100 for the full control effect; nearly all actives have a fitted effect of over 65% in size
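Inhibition was scored as loss of TGF-beta-induced (500 pg/mL final, 18 hours, 37 degrees C) GFP in HEPG2 cells carrying a CAGA-GFP reporter, in DMEM with 1% FBS. Well GFP was summed per cell; Activity was normalised to unstimulated and stimulated DMSO wells, then concentration-response fitting.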
ATXN viability: viability counter-screen for ATXN expression inhibitors; S2 cells (HEK-293 line with an ATXN2-luciferase reporter) viability, CellTiter-Fluor protease fluorescence, 24 h; Potency, µM (highest dose often 56.7 µM), usual class: cytotoxic; hit rate 0.49% among 400,000; note: potency is the fitted concentration of half-maximal effect; nearly all actives have a fitted effect of over 40% in size
ATXN2 expr inh: ATXN2 expression inhibition; hit rate 0.72% among 360,000; Potency, µM (top dose mostly 57 µM), inactives show at the highest dose activity change, negative = inhibition, actives largely listed as inhibitors; AID 1745845; HEK-293 ATXN2-luciferase reporter, luminescence, 24 h; note: potency is the fitted concentration of half-maximal effect; % is set by controls: 0 for no effect and ±100 for the full control effect; nearly all actives have a fitted effect of over 55% in size
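ATXN2-luciferase reporter cells (luciferase flanked by upstream and downstream ATXN2 gene portions) were treated 24 h at 37 °C with compounds at up to 57 uM. SteadyGlo luminescence gave expression; GF-AFC fluorescence gave viability.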
* marks the source's active call; other numbers are inactive results; i = inactive; ? = inconclusive; · = not tested or not shown; [ ] = dose if it differs, or a comment. Unless noted, calls come from the whole dose curve; as a rule, active = well fitted curve in the direction sought with a large enough effect; inconclusive = small, poorly fitted or top-dose-only effect, or another doubt; inactive = no such curve, though single readings can be large; an effect the other way counts as inactive or inconclusive.

SMILES	DRD3 antagonist	DRD3 agonist	HepG2 tox	TGFb SMAD3 inh	ATXN viability	ATXN2 expr inh
Cc1ccc(S(=O)(=O)NCCc2csc(-c3cccc(F)c3)n2)cc1	·	-23	-43%	?	?	?
Cc1cnc(-n2ncc(C(=O)NCCc3ccncc3)c2-c2cccs2)nc1-c1ccc(F)cc1	·	·	·	·	i	·
COc1ccc2c(c1)CCc1c(C(=O)Nc3ccc(OC)c(OC)c3)noc1-2	14	34*	4%	17%	i	-7%
COc1ccc(OC)c(-c2csc(N(C)C(=O)c3ccco3)n2)c1	15	-2	-5%	-4%	35µM*	-19%
COc1ccc(-c2cc(=O)c3cc(O)ccc3o2)cc1	10	-15	-8%	9%	i	38%
CC(=O)NC(c1cccc(F)c1)c1nc(-c2cnn(C)c2)cs1 (stereo unspecified)	-53*	-25	5%	10%	i	0%
Cc1cc2c(cc1S(=O)(=O)NCc1ccc(F)cc1)n(C)c(=O)c(=O)n2C	·	-6	-6%	0%	i	7%
CCN(CC)c1cc(C)c(/C=C/c2ccnc3ccccc23)cc1C	·	·	-63%	-28%	·	·
CC/C(=N\Nc1ccccc1[N+](=O)[O-])c1ccc(O)cc1	-57*	-12	-45%	?	?	-6%
O=c1c2ccccc2sn1-c1ccccc1	-98*	-3	-60%	16µM*	·	?
COc1cccc(CN2CCCN(S(=O)(=O)c3ccc(Br)cc3)CC2)c1	-57*	0	-30%	-8%	i	-15%
Cc1c(N=NC2=C(O)CCCC2=O)c(=O)n(-c2ccccc2)n1C	-83*	-28	-2%	-12%	i	-11%
COc1cc(CNC(=O)Nc2nc(C(N)CCc3ccccc3)cs2)cc(OC)c1OC (stereo unspecified)	0	-10	-88%	?	?	?
CCOC(=O)c1nn(-c2ccccc2)c(=O)c2c(N)scc12	-25	6	-98%	-19%	i	-13%
NCCC[C@H](N)CC(=O)N[C@H]1CNC(=O)[C@@H]([C@@H]2C[C@H](O)N=C(N)N2)NC(=O)/C(=C/NC(N)=O)NC(=O)[C@@H](CO)NC(=O)[C@@H](CO)NC1=O	·	·	·	·	i	·
CC(=O)Nc1ccc(SCC(CC(C)C)N2CCN(C)CCC2=O)cc1 (stereo unspecified)	·	·	-23%	-3%	·	·
CCOC(=O)c1ccc(NC(=O)CCCc2nc(-c3cc(OC)c(OC)c(OC)c3)no2)cc1	·	4	-27%	1%	i	9%
CCN(Cc1ccccc1)C(=O)Cn1c(=O)n(Cc2ccccc2)c(=O)c2c1c1cc(OC)ccc1n2C	·	3	-10%	1%	i	1%
COc1ccc(C(=O)NCCCN2CCOCC2)cc1OC	14	3	-9%	-3%	i	1%
COCCNC(=O)/C(C#N)=C/C=C/c1ccccc1[N+](=O)[O-]	-26	-8	-7%	20µM*	?	?
CNC(=O)c1sc(N2N=C3/C(=C/c4ccccc4)CCCC3C2c2ccccc2)nc1C (stereo unspecified)	21	30	-37%	-4%	·	13µM*
CCn1c(C(=O)NCc2ccc(OC)cc2)cc2sc(Cl)cc21	·	-19	-29%	-2%	i	173%
O=C(Nc1nc(-c2ccccn2)cs1)c1ccc(F)c(S(=O)(=O)N2CCOCC2)c1	0	0	1%	?	?	?
CCC(=O)NC(c1ccccc1OC)c1ccc2cccnc2c1O (stereo unspecified)	-9	2	3.5µM*	2.5µM*	?	?
CCOc1ccc(NC(=O)Cn2cc(C(=O)c3ccc(F)cc3)c(=O)c3cc4c(cc32)OCCO4)cc1	·	-10	-10%	-5%	i	9%
SMILES	DRD3 antagonist	DRD3 agonist	HepG2 tox	TGFb SMAD3 inh	ATXN viability	ATXN2 expr inh
Cc1ccc(C(NC(=O)C2CCN(CCOc3ccc(Cl)cc3)CC2)c2ccccn2)cc1 (stereo unspecified)	-94*	-12	-67%	?	?	0%
FC(F)(F)c1cccc(NC(=S)N2CCN(c3ccccn3)CC2)c1	-106*	6	-3%	?	i	-23%
CC1(C)N=C(N)N=C(N)N1c1ccc(OCCCOc2ccccc2)c(Cl)c1	-2	1	-49%	-30%	i	·
O=C(NCCN1CCOCC1)c1ccc2c(c1)N(Cc1c(F)cccc1Cl)C(=O)c1ccccc1S2	?	-1	-16%	?	i	?
CCOC(=O)c1nnn(-c2nonc2N)c1-c1ccc(Cl)cc1	9	11	-26%	?	i	-6%
CCNC(=O)C1(C)CCCN(Cc2ccc(-c3ccccc3)o2)C1 (stereo unspecified)	?	-18	-31%	-5%	i	-27%
COc1ccccc1NS(=O)(=O)c1cccc(C(=O)NCC(c2ccco2)N(C)C)c1 (stereo unspecified)	-68*	-35	-20%	0%	i	-4%
CCc1ccc(NC(=O)CCn2c(=O)c3cccn3c3ccccc32)cc1	-54*	-21	-14%	-18%	i	-18%
O=C1c2[nH]nc(-c3ccccc3O)c2C(c2cccc(OCc3ccccc3)c2)N1CCO (stereo unspecified)	·	9	-4%	-6%	·	·
O=S(=O)(Nc1cccc2cccnc12)c1ccccc1Br	·	·	-40%	6.3µM*	·	·
CC(O)CNCCCOc1cccc(Oc2ccccc2)c1 (stereo unspecified)	?	-6	-23%	0%	?	-27%
CCCCCn1c(=O)[nH]c2cc(C(=O)NCCN3CCC(C)CC3)ccc2c1=O	6	-28	0%	-2%	i	0%
CCN1C(=O)C(CC(=O)Nc2ccc(F)cc2)N(CCCN2CCN(c3ccc(F)cc3)CC2)C1=S (stereo unspecified)	-17	-9	-28%	?	i	-16%
Cc1cc(C)n(/N=C/c2cc([N+](=O)[O-])ccc2O)c(=O)c1	-67*	-24	-3%	-18%	i	-5%
CC(N)c1csc(Nc2ccc(S(C)(=O)=O)cc2)n1 (stereo unspecified)	-1	2	3%	-14%	i	13%
COc1cc(CN2CCC(C(=O)NC(c3ccc(F)cc3)c3ncccc3C)CC2)cc(OC)c1 (stereo unspecified)	0	-20	-30%	-8%	i	-9%
O=C(NCCN1CCN(C(=O)c2cccs2)CC1)c1cccs1	-74*	-34	4%	-9%	i	-8%
CC(C)c1cnc2c(c1SCC(=O)Nc1ccc(OC(F)(F)F)cc1)c(=O)n(C)c(=O)n2C	·	9	1%	-6%	·	·
O=C(O)c1cc2ccccc2c(Cc2cc3ccccc3c(C(=O)O)c2O)c1O (tested in a mixture with another compound)	·	·	·	·	i	·
FC(F)(F)c1ccccc1NC(=S)NC1CCN(Cc2ccccc2)CC1	-58*	-20	-6%	-4%	?	1%[11.3 µM]
COC(=O)c1ccc(Cn2c(SCc3ccc(F)cc3)nc3ccncc32)cc1	·	0	-23%	?	·	·
CCc1c(C)sc(NC(=O)c2cc(-c3ccc(OC)c(OC)c3)on2)c1C#N	6	12	1%	9%	i	9%
